Sampled rows, rich in hits. Any-hit rate of the full collection: about 4.6%.
PfHsp90 yeast 2: reduces growth (ATP signal) of yeast expressing P. falciparum Hsp90; S. cerevisiae expressing PfHsp90, BacTiter-Glo ATP, 48 h; yeast lacking PDR1 and PDR3 efflux regulators; actives 0.32% (n = 310,000); inhibition, % at 9.4 µM; AID 504621;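 active = every replicate shows inhibition above about 80%, whatever the replicate mean, limit read from the data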;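 note: 0% = DMSO neutral controls and 100% = 20 µM radicicol positive controls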
SKKanGAS inh: inhibitors of SKKanGAS S. pyogenes growth in kanamycin (SK-promoter or general growth effect). inhibition, % at 7.5 µM. BacTiter-Glo, 6 h. actives 1.3% (n = 300,000);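 active = mean replicate score, as percent of positive control median, at least 50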;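 note: strain carries kanamycin resistance gene driven by streptokinase promoter and grows in 40 µg/ml kanamycin; loss of luminescence reflects streptokinase promoter inhibition or plain growth inhibition; 0% = median of DMSO wells and 100% = positive control at its reference dose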
NALP3 yeast inh: inhibitors of NALP3 inflammasome in yeast; Yeast reconstituted NLRP3/ASC/caspase-1, beta-gal luminescence, 24 h; actives 0.39% (n = 330,000); inhibition, % at 10 µM;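 active = inhibition of 50% or more; inactive = inhibition below 50%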;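 note: plate controls were induced DMSO wells for no effect and uninduced yeast grown without galactose for full effect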
tim23-1 inh: tim23-1 yeast growth inhibition | S. cerevisiae tim23-1 growth, BacTiter-Glo luminescence, 24 h | inhibition, % at 20 µM | actives 1.3% (n = 330,000) | AID 463212;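 active = growth inhibition of the mutant yeast at or above 50%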;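 note: temperature-sensitive mutant grown at 25 °C; plate controls were DMSO-treated mutant yeast for no effect and medium wells lacking yeast for full effect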
tim10-1 inh: tim10-1 yeast growth inhibition. S. cerevisiae tim10-1 ts strain growth, BacTiter-Glo, 24 h. inhibition, % at 20 µM. actives 2.2% (n = 330,000). AID 463190;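 active = inhibition of at least 40%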;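 note: mutant grown at 25 °C; 0% = DMSO wells with yeast and 100% = wells holding no yeast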
TIM10 inh: TIM10 yeast growth inhibition; S. cerevisiae TIM10 strain growth, BacTiter-Glo luminescence, 24 h; AID 463195; actives 1.4% (n = 330,000); inhibition, % at 10 µM;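 active = inhibition of 40% or more at the single tested concentration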;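 note: wild-type TIM10 isogenic control strain grown at permissive 25 °C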
tim10-1 conf: tim10-1 yeast growth inhibition, confirmed; S. cerevisiae tim10-1 ts strain growth, BacTiter-Glo, 24 h; actives 56% (n = 7,400); shares compounds with tim10-1 inh; inhibition, % at 20 µM;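 active = inhibition of yeast growth at or above a set limit in either of two repeat tests at 20 µM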;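 note: tim10-1 mutant grown at permissive 25 °C to find synthetic lethal compounds; 0% = DMSO yeast wells and 100% = medium wells without yeast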
* marks the source's active call; other numbers are inactive results; nt = no result shown.

SMILES	PfHsp90 yeast 2	SKKanGAS inh	NALP3 yeast inh	tim23-1 inh	tim10-1 inh	TIM10 inh	tim10-1 conf
c1ccc2c(c1)OCC(c1csc3ncnc(N4CCCCC4)c13)O2 (configuration not stated)	-6	11	-29	48	41*	29	24
CCN(CC)CCCCN1c2ccccc2Sc2ccccc21	19	4	25	14	41*	12	27
C=C1CCC[C@]2(C)C[C@H]3OC(=O)C(CN(C)CC(OC)OC)[C@H]3CC12 (some centres not stated)	-21	-3	-15	25	42*	15	41*
Cc1ccc(NC(=O)[C@@H]2CCCN2S(=O)(=O)c2ccc(Cl)cc2)cc1	nt	nt	25	26	-9	-9	nt
Cc1ccc(OCCOc2cccc(Br)c2)c([N+](=O)[O-])n1	-4	3	23	39	54*	-2	40*
COc1ccc(/C=N/Nc2cn[nH]c(=O)c2Cl)cc1	0	22	-2	20	42*	32	9
O=C(CSCc1cccc(Br)c1)N/N=C/c1ccc2c(c1)OCO2	2	9	23	37	43*	14	36*
CCc1ccc(NC(=S)N2CCCC(C(F)(F)F)C2)cc1 (configuration not stated)	0	-6	24	42	3	15	nt
CC(=O)c1ccc(S(=O)(=O)N2CCN(CCOc3ccc(Br)cc3)CC2)cc1	1	nt	18	30	15	17	nt
COc1ccccc1-c1cc(C(F)(F)F)nc(S(=O)(=O)CCCC(=O)O)n1	nt	-1	5	27	29	10	nt
Fc1ccc(-c2ccnc3nc(N4CCN(c5ccccc5)CC4)nn23)cc1	-1	-2	4	41	33	23	nt
COc1ccc(-c2c(C)nn3c(NC4CCCC4)cc(C)nc23)cc1OC	-23	0	2	42	44*	9	23
CCCOC(=O)c1ccc(NS(=O)(=O)c2cccs2)cc1	-9	-3	17	38	54*	30	35*
CC(C)Oc1ccc(CNC(=S)N/N=C/c2ccc([N+](=O)[O-])cc2)cc1	-6	-2	28	-3	43*	-2	22
NC(=O)CSc1nc2sc3c(c2c2ncnn12)CCCC3	-21	6	12	33	42*	27	34*
O=C1CN(C(=O)N[C@@H](Cc2ccccc2)C(=O)N[C@H](C(=O)O)c2ccccc2)c2ccccc2N1	6	-1	3	5	-1	-4	nt
CCCCC1CCC(C(=O)N(CC(C)C)c2c(N)n(Cc3ccccc3)c(=O)[nH]c2=O)CC1 (configuration not stated)	nt	-10	17	11	13	6	nt
C=C(C)CNC(=O)c1ccc2nc(Cc3ccc(OC)cc3)oc2c1	0	2	25	11	3	-18	nt
Cc1ccc(-c2nc(-c3ccccn3)no2)cc1Cl	28	15	16	44	40*	24	15
Cc1ccc(C)c(N(C(=O)c2csnn2)C(C(=O)NC2CCCCC2)c2ccccn2)c1 (configuration not stated)	3	-3	-2	9	-8	13	nt
Cc1cc(C)cc(NC(=O)CN2CCCN(S(=O)(=O)c3ccc(Br)s3)CC2)c1	22	11	10	31	44*	29	24
CCC1CCCCN1c1nc(-c2ccncc2)nc2ccccc12 (configuration not stated)	6	-10	1	43	50*	27	38*
CN1/C(=C/C(=O)C2CC2)C(C)(C)c2ccccc21	4	6	25	10	-2	-21	nt
CN(Cc1ccc(F)cc1)C(=O)CNC(=O)C1CCCCC1	-24	0	-2	6	1	7	nt
CCCOc1ccc(CSCCNC(=S)Nc2ccccc2)cc1	3	2	35	41	46*	32	28
SMILES	PfHsp90 yeast 2	SKKanGAS inh	NALP3 yeast inh	tim23-1 inh	tim10-1 inh	TIM10 inh	tim10-1 conf
COc1ccc(-n2c(CNc3ccc(C)cc3)nnc2SCc2ccccc2)cc1	20	7	0	48	43*	26	34*
COc1ccc(SC[C@H](C)CN2CC[C@H](C(C)(C)C)CCC2=O)cc1	-36	nt	5	32	20	22	nt
COc1cc(/C=C/C(=O)OCC(=O)c2c(N)n(C)c(=O)n(C)c2=O)ccc1OC(F)F	-19	19	-17	2	9	11	nt
O=C(NCC(O)c1ccccc1)c1ccc(Cl)c(S(=O)(=O)N2CCCC2)c1 (configuration not stated)	nt	-2	14	2	-7	-2	nt
Cc1occc1C(=O)Nc1ccccc1C#N	-5	-1	-11	5	-11	4	nt
COCCN1Cc2cccc(C(=O)Nc3ccc4c(c3)OCCO4)c2C1=O	-27	16	7	20	45*	14	18
O=C(Nc1cccc(Cl)c1)c1ccc2c(c1)SC1=NS(=O)(=O)CCN12	-13	nt	nt	nt	nt	nt	nt
COc1ccccc1-c1cc(C(F)(F)F)nc(S(=O)(=O)CCCC(=O)N2CCOCC2)n1	-49	-2	13	33	40*	30	18
O=C(CN1CCN(c2nc(-c3ccc(F)cc3)cs2)CC1)Nc1ccc2c(c1)OCO2	-17	18	20	27	46*	6	27
COc1cc2c(cc1OC)C(c1cccs1)NCC2 (configuration not stated)	12	8	14	-1	-12	-9	nt
Nc1nc(SCc2ccccc2)c2ncn(C3CCCO3)c2n1 (configuration not stated)	-2	nt	nt	nt	nt	nt	nt
O=C(O)CCC(=O)Nc1nc2nccc(-c3ccccc3)n2n1	15	0	6	10	-15	19	nt
COc1ccc(OC)c(NC(=O)C2CC(=O)N(c3ccc(Br)cc3)C2)c1 (configuration not stated)	0	10	11	39	43*	23	26
CCCCn1c(SCC(=O)Nc2nnc(C)s2)nnc1-c1ccncc1	0	1	2	-3	6	-2	nt
COc1cccc(-c2c(NC(=O)c3ccco3)oc3ccccc3c2=O)c1	6	-4	11	20	21	0	nt
C[C@H](CO)N1C[C@H](C)[C@@H](CN(C)C(=O)Nc2ccc3c(c2)OCO3)Oc2ccc(NC(=O)CCC(F)(F)F)cc2C1=O	19	nt	8	8	14	2	nt
CCCCn1nc(NC(=O)c2cccs2)c2cc3ccccc3nc21	nt	6	6	49	48*	25	39*
CN(C)C(=C(C#N)C#N)N1CCN(c2ccc(Cl)c(Cl)c2)CC1	-13	1	-15	27	42*	8	10
CNc1nc(N/N=C/c2ccc([N+](=O)[O-])cc2)nc(Nc2ccccc2)n1	14	3	46	28	11	25	nt
N#Cc1sc(NCc2ccccc2)nc1Cl	21	2	4	40	41*	11	22
Cc1ccc(S(=O)(=O)N(CC(=O)N2CCCC2)C2CCCCC2)cc1	16	3	10	12	12	14	nt

Compound activity from PubChem.
